# Only some compounds are listed: those with a hit (about 0.43% of all), similar ones and a draw of the others.
# GAA inh: blocks human lysosomal alpha-glucosidase. P10253. purified human GAA, 4-MU-alpha-glucoside fluorescence. Potency, µM (highest dose often 76.9 µM), for the others: at the top dose activity change, negative = inhibition, hits mostly inhibitors. actives 0.005% (n = 200,000). AID 1466;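 note: potency is the fitted concentration of half-maximal effect; plate controls were uninhibited enzyme wells for no effect and no-enzyme background for full effect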
#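 Enzyme (4 nM final) mixed with compound (up to 77 uM), then 4-MU-alpha-D-pyranoside (400 uM final) added; 20 min at room temperature, pH 5.0. Reaction stopped at pH 10, fluorescence read, AC50 derived by Hill fit.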
# aGal spleen mod: alpha-galactosidase A (human) modulation; P06280; human spleen homogenate, 4MU-alpha-Gal fluorescence, 40 min; Potency, µM (highest dose often 80 µM), for the others: at the top dose activity change, negative = inhibition, hits mostly inhibitors; actives 0.008% (n = 240,000); AID 2107;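 note: potency is the fitted concentration of half-maximal effect; 0% = enzyme with vehicle and -100% = no enzyme basal signal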
# Target sequence (P06280 32-429 limits assumed): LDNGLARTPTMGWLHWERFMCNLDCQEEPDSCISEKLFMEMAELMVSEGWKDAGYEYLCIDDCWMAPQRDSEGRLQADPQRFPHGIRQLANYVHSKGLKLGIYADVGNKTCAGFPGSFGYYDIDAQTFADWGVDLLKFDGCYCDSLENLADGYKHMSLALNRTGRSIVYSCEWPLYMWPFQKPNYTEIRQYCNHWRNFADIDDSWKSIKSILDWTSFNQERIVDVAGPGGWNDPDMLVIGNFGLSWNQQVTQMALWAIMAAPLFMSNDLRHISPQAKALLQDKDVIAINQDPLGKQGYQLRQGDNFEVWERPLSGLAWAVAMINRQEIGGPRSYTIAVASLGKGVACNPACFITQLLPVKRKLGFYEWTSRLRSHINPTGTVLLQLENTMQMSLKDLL
#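 Fluorogenic readout (Ex 365/Em 440 nm) of 4-methylumbelliferone released from 1 mM 4-MU-alpha-galactoside by spleen homogenate, 40 min at 37C, pH 5.0. Data normalized to no-enzyme and enzyme controls; Hill-equation AC50 from compound titrations.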
# GLA inh pH 4.5: alpha-galactosidase A (human) inhibition, pH 4.5; AID 1467; activity change, negative = inhibition, % at 105 µM; 230,000 tested, under 10 active; purified enzyme, 4-MU-alpha-Gal fluorescence, pH 4.5;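 note: 0% = full activity with enzyme and -100% = basal without enzyme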
# aGlu spleen mod: inhibitors or activators of human alpha-glucosidase in spleen homogenate; human spleen homogenate, 4-MU-alpha-glucoside fluorescence; P10253; Potency, µM (series often up to 79.9 µM), inactives show at the highest dose activity change, negative = inhibition, hits mostly inhibitors; actives 0.006% (n = 240,000);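 note: potency is the fitted concentration of half-maximal effect; 0% = enzyme with vehicle and -100% = no enzyme basal signal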
#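 Compounds were titrated against alpha-glucosidase in spleen homogenate at pH 5.0, with 1 mM 4-methylumbelliferyl substrate for 40 min at 37 C. Reactions were quenched with pH 10 NaOH/glycine and fluorescence measured.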
# N370S GC mod: inhibits or activates N370S mutant glucocerebrosidase. N370S GC spleen homogenate, 4MU-glucoside fluorescence. AID 2101. Potency, µM (titrated, usually from 59.4 µM), for inactives: top-dose activity change, negative = inhibition, actives largely listed as inhibitors. actives 0.092% (n = 330,000). P04062;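 note: potency is the fitted concentration of half-maximal effect; 0% = full enzyme activity and -100% = no enzyme basal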
# GAA glycogen: inhibitors or activators of human alpha-glucosidase glycogen cleavage; AID 2100; Potency, µM (top dose mostly 76.4 µM), inactives show at the top dose activity change, negative = inhibition, hits mostly inhibitors; P10253; actives 0.38% (n = 300,000); recombinant GAA, glycogen substrate, Amplex Red glucose oxidase fluorescence;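 note: potency is the fitted concentration of half-maximal effect; 0% = full enzyme reaction and -100% = no-enzyme basal signal; the screen sought inhibitors and activators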
#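 Recombinant human enzyme (4 nM); glycogen substrate; 37 C, 40 min, pH 5.0. Readout: coupled glucose oxidase/Amplex Red fluorescence.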
# * hit, by the source's call; ? = inconclusive; . = no result given; [ ] = another dose, or the depositor's remark. Calls come from the whole dose curve; as a rule, active = well fitted curve in the direction sought with a large enough effect; inconclusive = small, poorly fitted or top-dose-only effect, or another doubt; inactive = no such curve, though single readings can be large; an effect the other way counts as inactive or inconclusive.
SMILES,GAA inh,aGal spleen mod,GLA inh pH 4.5,aGlu spleen mod,N370S GC mod,GAA glycogen
COc1ccc(Nc2nc(C)c(-c3ccccc3)s2)cc1,-9%,3%,-4,-2%,-7%,14µM*
Cc1ccc(N/C=C/C(=O)c2ccco2)c(O)c1,.,1%,0,6%,-2%,8.9µM*
Cc1ccc(NC(=O)CS(=O)(=O)c2nc(-c3ccc(C)cc3)cn2-c2ccc(C)cc2)cc1,.,.,.,.,.,-2%[76.3 µM]
CC(=O)Nc1sc2c(c1C(c1cccc(Cl)c1)N1CCN(CCO)CC1)CCCC2 (configuration not stated),-13%,6%,-10,-1%,18µM*,6%
CC1CCC/C(=C\Nc2ccc(O)cc2)C1=O (configuration not stated),-9%,7%,1,0%,-23%,14µM*
CCOc1cc2c3c(c1)C1(OCCO1)C(=O)N3C(C)(C)CC2C (configuration not stated),-6%,3%,-15,0%,5%,-4%
O=C1OC(N2C(=O)CC[C@H]2C(=O)Nc2ccc3c(c2)OCO3)c2ccccc21 (some centres not stated),.,.,.,.,0%,32µM*
Cc1cccc(NNC(=O)C(=O)NNc2cccc(C)c2)c1,.,4%,0,9%,16%,?
CN(C)S(=O)(=O)c1cc(NC(=O)CN2CCN(c3ccc(O)cc3)CC2)ccc1Cl,-18%,-9%,5,.,-7%,7.1µM*
Oc1ccc(Nc2nc3ccccc3nc2Nc2ccc(O)cc2)cc1,-1%,-7%,-3,-2%,4.5µM*,20µM*
Cc1c(NC(=O)OCCNC(=O)Nc2ccccc2)sc(=S)n1C,-11%,5%,-8,13%,?,?
COC(=O)c1ccc(NC(=S)Nc2ccc(O)cc2)cc1,4%,3%,-8,7%,-16%,7.9µM*
CC[C@H](C)[C@H](NC(=O)[C@H](Cc1ccc(O)cc1)NC(=O)[C@H](Cc1cnc[nH]1)NC(=O)[C@H](CCCNC(=N)N)NC(=O)[C@H](CC(C)C)NC(=O)[C@H](C)NC(=O)[C@H](CO)NC(=O)[C@H](Cc1ccc(O)cc1)NC(=O)[C@H](Cc1ccc(O)cc1)NC(=O)[C@H](CCCNC(=N)N)NC(=O)[C@H](C)NC(=O)[C@H](CC(C)C)NC(=O)[C@H](CC(=O)O)NC(=O)[C@H](CCC(=O)O)NC(=O)[C@H](C)NC(=O)[C@@H]1CCCN1C(=O)[C@H](C)NC(=O)[C@H](CC(=O)O)NC(=O)[C@H](CCC(=O)O)NC(=O)CNC(=O)[C@@H]1CCCN1C(=O)[C@H](CC(N)=O)NC(=O)[C@H](CC(=O)O)NC(=O)[C@@H]1CCCN1C(=O)[C@H](CCCCN)NC(=O)[C@H](CO)NC(=O)[C@@H]1CCCN1C(=O)[C@@H](N)Cc1ccc(O)cc1)C(=O)N[C@@H](CC(N)=O)C(=O)N[C@@H](CC(C)C)C(=O)N[C@H](C(=O)N[C@H](C(=O)N[C@@H](CCCNC(=N)N)C(=O)N[C@@H](CCC(N)=O)C(=O)N[C@@H](CCCNC(=N)N)C(=O)N[C@@H](Cc1ccc(O)cc1)C(N)=O)[C@@H](C)O)[C@@H](C)CC,.,4%,.,1%,-3%,.
O=C(c1ccc2c(c1)N(Cc1ccccc1F)C(=O)c1ccccc1S2)N1CCOCC1,.,-1%,3,4%,-2%,-4%
CC[C@H](C)Cc1cn([C@@H](CCCN=C(NC(=O)OC(C)(C)C)NC(=O)OC(C)(C)C)C(=O)NCCCCCCCCCCC(=O)N2CCN(C(=O)OC(C)(C)C)CC2)nn1,.,.,.,.,16µM*,.
CC[C@H](C)[C@@H](NC(=O)O[C@H]1C(=O)c2ccc(OC)cc2O[C@@H]1c1ccc2c(c1)OCO2)C(=O)OC,.,11%,-14,4%,-16%,.
Cc1ccc(Nc2c(-c3ccc(C)o3)nc3cnccn23)cc1,-2%,3%,-2,5%,0%,-17%
COc1cc(/C=C2/NC(=O)N(Cc3ccccc3F)C2=O)ccc1Oc1ccc([N+](=O)[O-])cn1,0%,-2%,-13,-2%,0%,-2%
COc1cc(-c2nc3cnccn3c2Nc2c(C)cccc2C)ccc1O,-1%,-3%,-2,0%,0%,14µM*
Cc1ccc(Nc2cc(C)nc(-c3ccccc3)n2)cc1,.,.,.,.,3.2µM*,-14%
CC(C(=O)NCC1CCCCC1)N1CCN(S(=O)(=O)c2cccs2)CC1 (configuration not stated),.,.,.,.,-22%,.
Cc1ccc(O)c(Sc2cc(C)ccc2O)c1,-10%,0%,-4,-4%,0%,28µM*
COc1ccccc1NC(=O)CN(c1cc(C)cc(C)c1)S(=O)(=O)c1c(C)[nH]c(=O)[nH]c1=O,.,.,.,.,.,-11%[76.3 µM]
COc1ccc(COC(=O)C2=C(C)NC(=O)NC2c2cccc(OC)c2OC)cc1 (configuration not stated),.,.,.,.,-6%,40µM*
CCC[C@H](NC(=O)[C@H](CC(C)C)N(C)C(=O)CNC(=O)[C@@H](NC(=O)[C@H](Cc1ccccc1)NC(=O)[C@H](CCCCN)NC(=O)[C@@H](N)CC(=O)O)C(C)C)C(N)=O,.,-5%,.,-3%,-5%,.
SMILES,GAA inh,aGal spleen mod,GLA inh pH 4.5,aGlu spleen mod,N370S GC mod,GAA glycogen
COC(=O)C(N)Cc1ccc(O)cc1 (configuration not stated),3%,7%,11,-1%,6%,5%
CC(=O)N1CC[C@@H]2CC(=O)C[C@@H](C)[C@@H]21,.,4%[181 µM],1,-9%[181 µM],0%[136 µM],.
COCCNc1nc(-c2ccccc2Cl)nc2ccccc12,.,-7%,.,-5%,7.9µM*,.
Oc1ccc(Br)cc1/C=N/n1c(-c2ccccc2)n[nH]c1=S,.,.,.,.,-2%,.
C(=N\Nc1nc2ccccc2[nH]1)/c1c[nH]c2ccccc12,-2%,11%,-3,-1%,-10%,22µM*
COc1ccc(/C=N/Nc2ccccn2)cc1OC,.,-7%,-4,-6%,18%,?
CCC1CN(S(=O)(=O)c2ccc3c(c2)NC(=O)CC(=O)N3)c2cc(Cl)ccc2O1 (configuration not stated),.,.,.,.,1.6µM*,-9%[76.3 µM]
COC(=O)C1=C[C@@H](C(=O)OC)[C@@H]2C3=C(C(=O)[C@@]2(C)NC(=O)c2ccccc2)[C@H](C)[C@@H]2C(=O)N(Cc4ccccc4)C(=O)[C@@H]2[C@@H]3C1,.,3%,.,-2%,-2%,.
CC(=O)c1ccc(NC(=O)COCc2cc(-c3ccc(F)cc3)on2)cc1,.,.,.,.,.,-12%[76.3 µM]
CCOC(=O)N1CCN(C(=O)Nc2sc3nc4n(c(=O)c3c2C)CCC(C)CC4)CC1 (configuration not stated),-10%,5%,-9,-4%,4%,32µM*
Cc1c(N=Cc2ccncc2)c(=O)n(-c2ccccc2)n1C,7%,1%,5,0%,-15%,12µM*
NNC(=O)c1nn(-c2ccc(Cl)cc2)cc1O,9%,-4%,6,-6%,-22%,28µM*
COc1cc(/C=N/N2C(=O)CSC2=S)ccc1O,1%,0%,-1,1%,-23%,32µM*
N#CC1=C(SCC(=O)NC2CC2)NC(=O)C(C#N)C12CCCCC2 (configuration not stated),0%,-13%,11,-6%,-2%,25µM*
CCOc1ccc(Nc2nc(Cc3nnc(SCC(=O)NCc4ccco4)n3CC)cs2)cc1,-4%,3%,-2,4%,-5%,18µM*
CCCN(CCC)CCCNC(=O)c1cc2c(=O)n(C)c3ccccc3c2s1,.,.,.,.,.,-13%[76.3 µM]
Fc1ccc(/C=N/Nc2nccnc2Cl)cc1,.,.,.,.,-14%,-2%[76.3 µM]
NC(N)=NCCC[C@H](NC(=O)CC1(CC(=O)N2CCN(C3c4ccccc4NC(=O)c4ccccc43)CC2)CCCC1)C(=O)NCCn1c(=O)n(-c2ccccc2)n(-c2ccccc2)c1=O (some centres not stated),.,-3%,-13,-3%,18µM*,.
COc1cc(/C=N/N=C2/C(=O)Nc3ccccc32)ccc1O,?,-15%,2,-5%,-1%,-1%
CC(C)CNC(=O)NC1(C(F)(F)F)Oc2ccccc2O1,-3%,-2%,-7,3%,-11%,-18%
CN(C)NC(=O)c1ccsc1NC(=O)c1ccc(S(=O)(=O)N(C)C)cc1,.,-2%,3,-3%,-7%,5.6µM*
